Molecules are shown by their SMILES. Compounds without any hit were thinned out: in the full panel of roughly 83,000, 20% have a hit.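 Method: cells in 96-well plates; compound added at one concentration; 48 h incubation; percent growth measured; values under 10 scored active.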 A number with no mark means an inactive call. Active and inactive are the calls of the source.

The test system of this assay is HOP-62 NSCLC. The assay can be described thus: NCI-60 one-dose screen, 48 h (100 = growth as untreated, 0 = no growth, -100 = all killed). Particulars: 10 µM unless noted. How it is done:
Growth inhibition of the HOP-62 human Non-Small Cell Lung tumor cell line is measured as a screen for anti-cancer activity. Cells are grown in 96 well plates and exposed to the test compound for 48 hours. Compounds are tested at a single concentration, which is 10^-5 M for most compounds. The reported endpoint is percent growth (GI% or GIPRCNT), where numbers from 0 - 100% represent growth inhibition, and numbers from -100% - 0 represent cell death. For example, a value of 40 represents 60% growth inhibition. A value of 0 means no net growth occurred over the course of the experiment. A value of -40 indicates 40% of cells at the beginning of the experiment died by the end of the experiment. A value of -100 means all cells are dead at the end of the experiment.
NCI-60 Human Tumor Cell Lines Screen was performed using the standard one-dose NCI protocol, which is described in more detail at https://dtp.cancer.gov/discovery_development/nci-60/default.htm.
Compounds with GIPRCNT values below 10 were considered active. Activity score was based on GIPRCNT using the following formula: […]
Score is 0 for GIPRCNT values of 100 or above, 50 for GIPRCNT values of 0, and 100 for GIPRCNT values of -100.
As to `COc1ccc(-c2oc3cc(O)c(OC)c(O)c3c(=O)c2OC)cc1O`, the growth was 43%.

With `CC1=NN(c2ccccc2Cl)C(=O)/C1=C\c1cn(S(=O)(=O)c2ccc(C)cc2)c2ccccc12`, the growth is 62.3%.

For the compound `CC(=O)NC1(C(=O)O)CCCC1`, the growth is 117%.

Consider `O=C1NCC(Nc2ccc(Br)cc2Cl)C(=O)N1` (stereo not given), for which the growth is 113%.

Turning to `O=C(Nc1ccc(Nc2ccncc2)cc1)c1ccc(Nc2ccnc3ccc([N+](=O)[O-])cc23)cc1[N+](=O)[O-]`, the growth was 127%.

Turning to `Cc1cc(NC(=O)Nc2cc(Cl)ccc2C)no1`, the growth is 96.2%.

In the case of `N#CCCCCCn1c2ccccc2c2c3c(c4c5ccccc5[nH]c4c21)C(=O)N(O)C3=O`, the growth is 18.4%.

With `NC(=O)NN=C(C1CC1)C1CC1`, the growth was 104%.

For the compound `CC(=O)NCCSC(=O)C(=O)SCCNC(C)=O`, the growth is 107%.

Regarding `COc1ccc(-c2cnnn2-c2cc(OC)c3c(c2)OCO3)cc1`, the growth was 30.2%.

With `CCCCCCC/C(=N\N=C(N)N)c1ccc(O)cc1`, the growth was 43.9%.

As to `O=C(CSc1nc2c(n1Nc1ccccc1)-c1ccccc1SC2)Nc1nc(-c2ccc(Cl)cc2)cs1`, the growth is 62.3%.

In the case of `COc1ccc(-c2nc3sccn3c2-c2ccnc(S(C)(=O)=O)n2)cc1`, the growth is 78.7%.

For `COc1ccc(Nc2ccnc(NCCCNc3ccnc4cc(Cl)ccc34)n2)cc1`, the growth is 46.9%.

With `COc1ccc(Cn2c(NCCCN(C)C)nc(=O)n(Cc3ccc(F)cc3)c2=O)cc1`, the growth is 93.5%.

In the case of `Cc1ccc(NC(=O)CSc2nnc3n(Cc4ccccc4)c(=O)c4c(C)c(C(N)=O)sc4n23)cc1`, the growth was -7.47% (active).

Take `CN(C)c1ccc(/C=C\c2ccnc3ccccc23)cc1`: the growth was 82%.

Regarding `COc1ccc2[nH]cc(/C=C3/C(=O)Nc4ccc(Cl)cc43)c2c1`, the growth is 64.8%.

On to `COc1cc(/C=C2\CCC/C(=C\c3ccc(OCC4CO4)c(OC)c3)C2=O)ccc1OCC1CO1` (stereo not given), for which the growth is 28.9%.

On to `NC(=O)SCC(=O)Nc1ccccc1-c1ccccc1`, for which the growth is 116%.

In the case of `Cc1cc([N+](=O)[O-])c(C)cc1C(=O)O`, the growth is 103%.

Consider `CCOC(=O)c1c(C)nc(C)c(C(=O)OCC)c1-c1cccnc1`, for which the growth is 94.6%.

Take `COc1ccc(COC(C)=O)cc1`: the growth was 101%.

In the case of `Cc1scc2c1N(C(=O)CN1CCN(C)CC1)c1ccccc1NC2=O`, the growth was 103%.

Turning to `CCOC(=O)c1c(C)c(C(=O)OCC)n(C)c1C`, the growth was 74.4%.

`CCOC(=O)C1=NN(c2ccc(Cl)cc2)C2C3N(c4ccc(Cl)cc4)N=C(C(=O)OCC)N3c3ccccc3N12` (stereo not given): the growth was 114%.

Regarding `O=C(/C(=N/O)S(=O)(=O)c1ccccc1)c1cccs1`, the growth is 94.4%.

`Fc1ccc([C@@H]2CCNC[C@H]2COc2ccc3c(c2)OCO3)cc1`: the growth was 79%.

On to `C[n+]1ccc(Nc2ccc(NC(=O)c3ccc(Nc4cc[n+](C)c5ccc(N)cc45)cc3)cc2)cc1`, for which the growth was 102%.

Consider `COc1ccc(OC)c2c1[nH]c(=O)c1c3ccccc3cn21`, for which the growth was -33.6% (active).

Consider `O=C1C(=O)c2ccc(Br)cc2-c2cc(Br)ccc21`, for which the growth is 76.3%.

For the compound `COc1ccccc1[C@H]1c2[nH]c3ccccc3c2C[C@H]2C(=O)N(CCCCCCC(=O)NO)CC(=O)N12`, the growth is 50.2%.

On to `Cc1ccccc1NC(=O)c1cc2ccccc2cc1O`, for which the growth is 39.2%.

With `Cc1ccc2c(c1)O/C(=C\c1ccc([N+](=O)[O-])o1)C2=O`, the growth was 69.6%.

Take `Cc1cc(C)n2nc(SCC(=O)Nc3sc4c(c3C(N)=O)CCC4)nc2n1`: the growth is 93.7%.

As to `COc1cc2c(c(OC)c1OC)-c1ccc(NN(C(=O)c3ccccc3)C(=O)c3ccccc3)c(=O)cc1[C@@H](NC(C)=O)CC2` (tested in a mixture with another compound), the growth is 46%.

On to `COc1cc2c(-c3nc4cc(Cl)c(F)cc4s3)cc(=O)oc2c(C)c1OC`, for which the growth is -65.7% (active).

Consider `Cc1cc(C(=O)O)c(C)cc1C(=O)O`, for which the growth was 93.5%.

Take `Cc1cc2c(cc1C)Nc1sc(NC(=O)CN3CCN(C)CC3)nc1C(=O)N2`: the growth was 94.5%.

Turning to `CCOC(=O)C(Cc1ccccc1)(C(=O)OCC)C(Br)C(=O)c1ccccc1` (stereo not given), the growth was 95.6%.

Values taken from PubChem BioAssay (NCI).
